Of roughly 8,800 targets only a part is listed; those with a hit were picked by preference. About 0.5% of all pairs of compound and target were hits.
What was measured:
Experiment in all cases: log2 fold change, soluble protein after heating vs DMSO (PISA); higher = thermal stabilisation; K562 lysate, 10 uM; active = over 0.2 and 3.5 SD of the protein, either way, in both replicates (recomputed)
nilotinib = compound: Cc1cn(-c2cc(NC(=O)c3ccc(C)c(Nc4nccc(-c5cccnc5)n4)c3)cc(C(F)(F)F)c2)cn1 [nilotinib]
Outline: (§1)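 To prepare the extract, K562 pellets were dounce-homogenised in PBS pH 7.4 with 1 mM MgCl2, giving crude material at 1 mg/mL protein. This was treated with 10 μM compound for 30 min, then heated in aliquots for 3 min over 48°C-58°C before pooling and addition of NP-40 to 0.5% at 4°C. Centrifugation at 21,000xg for 90 min left soluble protein in the supernatant, which TMTpro 16plex LC-MS/MS quantified with equalised channel sums. Results are log-two fold changes in thermal stability compared with solvent controls, from duplicates.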

[1] = compound: Cc1nc(Nc2n[nH]c3c2CN(C(=O)N[C@H](CN(C)C)c2ccccc2)C3(C)C)c2sccc2n1
Outline: as §1

dasatinib = compound: Cc1nc(Nc2ncc(C(=O)Nc3c(C)cccc3Cl)s2)cc(N2CCN(CCO)CC2)n1 [dasatinib]
Outline: as §1

[2] = compound: Cc1ncc(-c2ccnc(Nc3ccc(S(C)(=O)=O)cc3)n2)n1C(C)C
Outline: as §1

[3] = compound: Cn1cc(-c2ccc3c(c2)CCN3C(=O)Cc2cccc(C(F)(F)F)c2)c2c(N)ncnc21
Outline: as §1

quisinostat = compound: Cn1cc(CNCC2CCN(c3ncc(C(=O)NO)cn3)CC2)c2ccccc21 [quisinostat]
Outline: as §1

tipifarnib = compound: Cn1cncc1[C@@](N)(c1ccc(Cl)cc1)c1ccc2c(c1)c(-c1cccc(Cl)c1)cc(=O)n2C [tipifarnib]
Outline: as §1

[4] = compound: NC(=O)Nc1cc(-c2cccc(F)c2)sc1C(=O)N[C@H]1CCCNC1
Outline: as §1

[5] = compound: NC(=O)c1cnc(N[C@@H]2CCCC[C@@H]2N)nc1Nc1cccc(-n2nccn2)c1
Outline: as §1

[6] = compound: NC1(c2ccc(-c3nc4ccn5c(=O)[nH]nc5c4cc3-c3ccccc3)cc2)CCC1
Outline: as §1

[7] = compound: NCC(=O)Nc1ccc(-n2nc(C(F)(F)F)cc2-c2ccc3c(ccc4ccccc43)c2)cc1
Outline: as §1

vorinostat = compound: O=C(CCCCCCC(=O)Nc1ccccc1)NO [vorinostat]
Outline: as §1

silmitasertib = compound: O=C(O)c1ccc2c(c1)nc(Nc1cccc(Cl)c1)c1ccncc12 [silmitasertib]
Outline: as §1

[8] = compound: O=C1NC(=O)C(c2cnc3ccccn23)=C1c1cn2c3c(cc(F)cc13)CN(C(=O)N1CCCCC1)CC2
Outline: as §1

entospletinib = compound: c1cn2cc(-c3ccc4cn[nH]c4c3)nc(Nc3ccc(N4CCOCC4)cc3)c2n1 [entospletinib]
Outline: as §1

Measured: log2 fold change

MACROD1 (UniProt Q9BQ69)
inactive: nilotinib 0.036 | [1] -0.099 | dasatinib -0.066 | [2] 0.021 | [3] 0.055 | quisinostat -0.083 | tipifarnib 0.005 | [4] 0.022 | [5] -0.006 | [6] -0.024 | [7] 0.11 | silmitasertib 0.04 | [8] 0.05 | entospletinib 0.047
active: vorinostat -0.363

MAPK8 isoform 3 (UniProt P45983)
inactive: nilotinib 0.051 | [1] -0.007 | dasatinib 0.054 | [3] 0.07 | quisinostat -0.139 | tipifarnib 0.006 | [4] 0.093 | [5] 0.115 | [6] -0.062 | [7] 0.064 | silmitasertib 0.007 | [8] 0.038 | entospletinib -0.039
active: [2] 0.326 | vorinostat -0.395

KLC2 (UniProt Q9H0B6)
inactive: nilotinib 0.016 | [1] 0.013 | dasatinib -0.062 | [2] 0.067 | [3] 0.041 | quisinostat -0.017 | tipifarnib 0.063 | [4] 0.012 | [5] 0.013 | [6] -0.036 | [7] 0.01 | silmitasertib -0.005 | [8] -0.061 | entospletinib 0.034
active: vorinostat -0.348

MRPL28 (UniProt Q13084)
inactive: nilotinib 0.03 | [1] -0.111 | dasatinib -0.013 | [2] -0.037 | [3] 0.051 | quisinostat -0.031 | tipifarnib 0.149 | [4] 0.057 | [5] 0.015 | [6] -0.058 | [7] 0.002 | vorinostat -0.037 | silmitasertib 0.022 | [8] 0.044 | entospletinib 0.129

MAP4 (UniProt P27816)
inactive: nilotinib -0.002 | [1] -0.001 | dasatinib 0.013 | [2] 0.016 | [3] -0.036 | quisinostat -0.001 | tipifarnib 0.012 | [4] -0.034 | [5] -0.011 | [6] -0.003 | [7] 0.017 | vorinostat 0.092 | silmitasertib -0.023 | [8] 0.016 | entospletinib 0.005

LBR (UniProt Q14739)
Chain of UniProt Q14739 (Q14739 whole entry, looked up): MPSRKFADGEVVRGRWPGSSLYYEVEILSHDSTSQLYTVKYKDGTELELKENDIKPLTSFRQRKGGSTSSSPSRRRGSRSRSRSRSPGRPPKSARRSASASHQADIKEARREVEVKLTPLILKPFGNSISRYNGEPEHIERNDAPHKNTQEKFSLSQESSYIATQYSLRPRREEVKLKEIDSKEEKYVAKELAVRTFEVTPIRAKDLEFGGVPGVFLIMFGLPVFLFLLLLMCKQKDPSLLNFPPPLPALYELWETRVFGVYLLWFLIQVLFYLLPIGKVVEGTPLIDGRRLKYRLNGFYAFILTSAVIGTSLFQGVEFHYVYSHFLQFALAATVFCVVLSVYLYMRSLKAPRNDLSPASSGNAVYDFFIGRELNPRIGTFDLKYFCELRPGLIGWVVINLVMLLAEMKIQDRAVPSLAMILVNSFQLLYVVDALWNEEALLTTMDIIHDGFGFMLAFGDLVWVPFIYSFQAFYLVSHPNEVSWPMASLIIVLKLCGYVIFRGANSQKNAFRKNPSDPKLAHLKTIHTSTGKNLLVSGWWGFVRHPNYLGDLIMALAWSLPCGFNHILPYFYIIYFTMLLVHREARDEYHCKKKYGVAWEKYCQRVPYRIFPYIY
inactive: nilotinib -0.026 | [1] 0.015 | dasatinib -0.04 | [2] -0.004 | [3] 0.003 | quisinostat 0.065 | tipifarnib -0.03 | [4] -0.048 | [5] 0.006 | [6] 0.08 | [7] -0.121 | vorinostat 0.17 | silmitasertib -0.001 | [8] -0.076 | entospletinib -0.009

LYN (UniProt P07948)
Chain of UniProt P07948 (P07948 whole entry, looked up): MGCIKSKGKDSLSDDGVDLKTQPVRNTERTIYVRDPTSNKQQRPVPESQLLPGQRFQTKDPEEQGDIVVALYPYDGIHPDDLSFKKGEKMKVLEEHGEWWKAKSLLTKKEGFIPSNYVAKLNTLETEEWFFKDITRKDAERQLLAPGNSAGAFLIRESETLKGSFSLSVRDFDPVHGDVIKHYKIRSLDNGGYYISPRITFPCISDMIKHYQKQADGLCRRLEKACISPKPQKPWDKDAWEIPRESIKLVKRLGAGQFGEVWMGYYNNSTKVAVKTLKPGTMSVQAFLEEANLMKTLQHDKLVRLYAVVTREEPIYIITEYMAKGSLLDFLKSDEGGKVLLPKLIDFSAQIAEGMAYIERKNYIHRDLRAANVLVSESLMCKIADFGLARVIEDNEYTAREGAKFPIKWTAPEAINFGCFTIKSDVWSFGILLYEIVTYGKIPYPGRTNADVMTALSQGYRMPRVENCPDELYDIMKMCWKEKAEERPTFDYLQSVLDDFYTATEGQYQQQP
active: [4] 0.842
inactive: nilotinib 0.158 | [1] 0.218 | dasatinib 0.457 | [2] -0.026 | [3] 0.095 | quisinostat -0.125 | tipifarnib -0.154 | [5] 0.084 | [6] -0.037 | [7] 0.025 | vorinostat -0.305 | silmitasertib -0.058 | [8] -0.108 | entospletinib 0.149

LSG1 (UniProt Q9H089)
inactive: nilotinib 0.003 | [1] 0.015 | dasatinib 0.102 | [2] 0.026 | [3] 0.137 | quisinostat -0.091 | tipifarnib -0.004 | [4] 0.115 | [5] -0.014 | [6] 0.032 | [7] -0.074 | vorinostat -0.052 | silmitasertib 0.043 | [8] 0.096 | entospletinib 0.139

MAP3K4 (UniProt Q9Y6R4)
active: dasatinib 0.485 | vorinostat -0.524
inactive: nilotinib 0.003 | [1] 0.206 | [2] 0.095 | [3] 0.132 | quisinostat -0.078 | tipifarnib -0.015 | [4] 0.203 | [5] 0.045 | [6] -0.021 | [7] -0.025 | silmitasertib 0.229 | [8] -0.025 | entospletinib -0.045

LRWD1 (UniProt Q9UFC0)
Chain of UniProt Q9UFC0 (Q9UFC0 whole entry, looked up): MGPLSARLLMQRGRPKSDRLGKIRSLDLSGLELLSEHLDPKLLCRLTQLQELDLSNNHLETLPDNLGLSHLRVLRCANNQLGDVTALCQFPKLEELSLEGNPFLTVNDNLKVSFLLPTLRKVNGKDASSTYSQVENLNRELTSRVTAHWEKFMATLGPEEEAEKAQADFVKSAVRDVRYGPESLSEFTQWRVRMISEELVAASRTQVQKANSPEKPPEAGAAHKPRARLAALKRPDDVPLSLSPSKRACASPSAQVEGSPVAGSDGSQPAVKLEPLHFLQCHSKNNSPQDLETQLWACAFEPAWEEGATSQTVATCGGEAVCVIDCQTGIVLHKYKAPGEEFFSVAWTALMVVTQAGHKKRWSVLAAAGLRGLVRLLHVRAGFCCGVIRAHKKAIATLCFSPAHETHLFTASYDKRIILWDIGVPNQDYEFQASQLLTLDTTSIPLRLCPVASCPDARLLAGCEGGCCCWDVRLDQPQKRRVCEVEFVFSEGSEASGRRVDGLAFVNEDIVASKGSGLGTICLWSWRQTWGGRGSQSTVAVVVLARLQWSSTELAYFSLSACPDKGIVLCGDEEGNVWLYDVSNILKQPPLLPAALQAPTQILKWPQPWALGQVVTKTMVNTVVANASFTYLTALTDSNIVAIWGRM
inactive: nilotinib 0.026 | [1] -0.05 | dasatinib -0.055 | [2] 0.017 | [3] 0.02 | quisinostat -0.132 | tipifarnib 0.007 | [4] 0.053 | [5] 0.017 | [6] -0.033 | [7] -0.022 | silmitasertib -0.008 | [8] -0.011 | entospletinib 0.006
active: vorinostat -0.322

MOCS1 isoform 8 (UniProt Q9NZB8)
Chain of UniProt Q9NZB8 (Q9NZB8 whole entry, looked up): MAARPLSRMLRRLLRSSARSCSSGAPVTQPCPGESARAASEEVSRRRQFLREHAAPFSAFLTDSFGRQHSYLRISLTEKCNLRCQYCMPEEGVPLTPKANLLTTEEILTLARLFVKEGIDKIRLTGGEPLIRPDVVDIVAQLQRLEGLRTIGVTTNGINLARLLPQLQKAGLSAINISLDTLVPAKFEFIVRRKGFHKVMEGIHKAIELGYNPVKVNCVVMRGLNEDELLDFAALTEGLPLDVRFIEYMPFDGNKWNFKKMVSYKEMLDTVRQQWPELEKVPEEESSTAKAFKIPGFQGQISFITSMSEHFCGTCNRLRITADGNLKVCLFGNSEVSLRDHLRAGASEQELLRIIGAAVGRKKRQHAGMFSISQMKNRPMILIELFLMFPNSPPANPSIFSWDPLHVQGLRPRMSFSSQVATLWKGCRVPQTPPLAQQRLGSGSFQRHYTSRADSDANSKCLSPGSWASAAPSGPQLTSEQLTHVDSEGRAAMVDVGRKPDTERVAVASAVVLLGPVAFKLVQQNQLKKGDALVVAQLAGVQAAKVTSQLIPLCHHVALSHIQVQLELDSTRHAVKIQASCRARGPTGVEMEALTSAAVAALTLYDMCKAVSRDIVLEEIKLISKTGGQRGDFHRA
inactive: nilotinib 0.188 | [1] -0.03 | dasatinib 0.074 | [2] 0.227 | [3] -0.013 | quisinostat -0.082 | tipifarnib -0.231 | [4] 0.093 | [5] 0.021 | [6] -0.033 | [7] -0.1 | vorinostat 0.06 | silmitasertib -0.018 | [8] -0.111 | entospletinib -0.051

MIF (UniProt P14174)
Chain of UniProt P14174 (P14174 whole entry, looked up): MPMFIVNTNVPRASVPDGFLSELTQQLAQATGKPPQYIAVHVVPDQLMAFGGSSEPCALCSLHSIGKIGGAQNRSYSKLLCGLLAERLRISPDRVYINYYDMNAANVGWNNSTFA
inactive: nilotinib 0.036 | [1] -0.042 | dasatinib 0.001 | [2] -0.007 | [3] -0.009 | quisinostat 0.058 | tipifarnib 0.061 | [4] 0.035 | [5] 0 | [6] 0.033 | [7] 0.048 | vorinostat -0.055 | silmitasertib 0.065 | [8] -0.009 | entospletinib 0.064

LYAR (UniProt Q9NX58)
Chain of UniProt Q9NX58 (Q9NX58 whole entry, looked up): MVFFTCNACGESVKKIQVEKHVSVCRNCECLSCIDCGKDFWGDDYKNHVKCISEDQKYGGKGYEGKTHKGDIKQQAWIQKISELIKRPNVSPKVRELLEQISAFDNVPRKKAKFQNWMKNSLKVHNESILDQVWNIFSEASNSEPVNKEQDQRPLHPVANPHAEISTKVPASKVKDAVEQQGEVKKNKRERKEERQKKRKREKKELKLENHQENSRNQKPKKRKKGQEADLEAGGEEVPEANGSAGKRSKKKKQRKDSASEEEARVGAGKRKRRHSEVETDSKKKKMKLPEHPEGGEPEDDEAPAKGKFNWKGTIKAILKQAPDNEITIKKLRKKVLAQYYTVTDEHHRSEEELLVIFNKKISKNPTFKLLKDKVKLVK
inactive: nilotinib 0.01 | [1] -0.021 | dasatinib 0.002 | [2] 0.005 | [3] 0.014 | quisinostat 0.003 | tipifarnib 0 | [4] -0.002 | [5] -0.016 | [6] -0.012 | [7] 0.011 | vorinostat 0.109 | silmitasertib 0.005 | [8] 0.001 | entospletinib 0.014

MIF4GD isoform 3 (UniProt A9UHW6)
inactive: nilotinib -0.036 | [1] 0.031 | dasatinib 0.056 | [2] -0.015 | [3] 0.039 | quisinostat -0.04 | tipifarnib 0.016 | [4] 0.052 | [5] -0.032 | [6] -0.007 | [7] 0.008 | silmitasertib 0.018 | [8] -0.012 | entospletinib -0.032
active: vorinostat -0.232

MAP2K4 isoform 2 (UniProt P45985)
Chain of UniProt P45985 (P45985 whole entry, looked up): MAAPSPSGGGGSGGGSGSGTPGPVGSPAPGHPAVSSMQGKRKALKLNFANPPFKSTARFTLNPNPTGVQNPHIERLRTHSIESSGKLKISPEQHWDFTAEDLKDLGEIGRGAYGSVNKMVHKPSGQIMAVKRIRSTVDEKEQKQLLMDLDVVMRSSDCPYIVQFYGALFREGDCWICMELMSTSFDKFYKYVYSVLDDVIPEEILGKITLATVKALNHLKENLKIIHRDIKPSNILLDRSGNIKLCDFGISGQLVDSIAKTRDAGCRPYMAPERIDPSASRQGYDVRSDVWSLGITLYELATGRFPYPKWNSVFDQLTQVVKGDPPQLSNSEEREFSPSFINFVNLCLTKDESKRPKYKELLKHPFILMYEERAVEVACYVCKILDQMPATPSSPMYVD
inactive: nilotinib -0.013 | [1] 0.052 | dasatinib -0.014 | [2] 0.248 | [3] 0.046 | quisinostat -0.112 | tipifarnib -0.023 | [4] 0.019 | [5] 0.063 | [6] 0 | [7] -0.119 | vorinostat -0.216 | silmitasertib 0.023 | [8] 0.013 | entospletinib 0.028

MRPL12 (UniProt P52815)
inactive: nilotinib 0.032 | [1] -0.01 | dasatinib 0.034 | [2] 0.099 | [3] -0.013 | quisinostat 0.084 | tipifarnib 0.031 | [4] -0.023 | [5] -0.022 | [6] -0.006 | [7] -0.07 | vorinostat 0.116 | silmitasertib -0.023 | [8] 0 | entospletinib -0.152

METTL2A (UniProt Q96IZ6)
active: vorinostat -0.28
inactive: nilotinib -0.012 | [1] 0.022 | dasatinib 0.044 | [2] -0.014 | [3] 0.03 | quisinostat -0.042 | tipifarnib 0.01 | [4] 0.057 | [5] -0.029 | [6] 0.005 | [7] 0.033 | silmitasertib -0.005 | [8] 0.058 | entospletinib -0.003

MRPL10 isoform 2 (UniProt Q7Z7H8)
inactive: nilotinib 0.009 | [1] 0.016 | dasatinib -0.019 | [2] 0.025 | [3] 0.054 | quisinostat -0.22 | tipifarnib -0.017 | [4] 0.015 | [5] 0.024 | [6] -0.011 | [7] 0.005 | vorinostat 0.035 | silmitasertib -0.027 | [8] -0.027 | entospletinib -0.027

LGALS3BP (UniProt Q08380)
inactive: nilotinib -0.056 | [1] 0.06 | dasatinib 0.339 | [2] -0.043 | [3] -0.128 | quisinostat -0.007 | tipifarnib -0.123 | [4] 0.111 | [5] 0.125 | [6] 0.137 | [7] 0.153 | vorinostat 0.176 | silmitasertib -0.121 | [8] 0.113 | entospletinib -0.129

MOSPD2 (UniProt Q8NHP6)
Chain of UniProt Q8NHP6 (Q8NHP6 whole entry, looked up): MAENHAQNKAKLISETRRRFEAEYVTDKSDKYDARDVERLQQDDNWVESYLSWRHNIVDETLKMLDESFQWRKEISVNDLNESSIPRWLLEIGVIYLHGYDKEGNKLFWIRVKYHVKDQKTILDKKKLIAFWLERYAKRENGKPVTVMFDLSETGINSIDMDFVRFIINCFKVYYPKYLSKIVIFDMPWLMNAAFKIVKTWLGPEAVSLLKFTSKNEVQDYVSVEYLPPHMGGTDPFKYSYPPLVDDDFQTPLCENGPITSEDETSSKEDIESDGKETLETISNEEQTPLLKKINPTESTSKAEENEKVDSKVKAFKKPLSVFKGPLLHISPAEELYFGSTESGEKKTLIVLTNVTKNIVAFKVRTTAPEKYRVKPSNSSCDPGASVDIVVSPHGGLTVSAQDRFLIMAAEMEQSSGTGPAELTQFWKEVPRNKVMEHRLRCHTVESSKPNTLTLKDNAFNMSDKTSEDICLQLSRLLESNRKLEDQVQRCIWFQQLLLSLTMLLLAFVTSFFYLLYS
inactive: nilotinib 0.054 | [1] -0.146 | dasatinib 0.006 | [2] -0.009 | [3] 0.015 | quisinostat -0.096 | tipifarnib 0.089 | [4] -0.034 | [5] -0.043 | [6] -0.026 | vorinostat 0.039 | silmitasertib 0.071 | [8] -0.02 | entospletinib -0.074
active: [7] -0.364

MMS19 isoform 8 (UniProt Q96T76)
Chain of UniProt Q96T76 (Q96T76 whole entry, looked up): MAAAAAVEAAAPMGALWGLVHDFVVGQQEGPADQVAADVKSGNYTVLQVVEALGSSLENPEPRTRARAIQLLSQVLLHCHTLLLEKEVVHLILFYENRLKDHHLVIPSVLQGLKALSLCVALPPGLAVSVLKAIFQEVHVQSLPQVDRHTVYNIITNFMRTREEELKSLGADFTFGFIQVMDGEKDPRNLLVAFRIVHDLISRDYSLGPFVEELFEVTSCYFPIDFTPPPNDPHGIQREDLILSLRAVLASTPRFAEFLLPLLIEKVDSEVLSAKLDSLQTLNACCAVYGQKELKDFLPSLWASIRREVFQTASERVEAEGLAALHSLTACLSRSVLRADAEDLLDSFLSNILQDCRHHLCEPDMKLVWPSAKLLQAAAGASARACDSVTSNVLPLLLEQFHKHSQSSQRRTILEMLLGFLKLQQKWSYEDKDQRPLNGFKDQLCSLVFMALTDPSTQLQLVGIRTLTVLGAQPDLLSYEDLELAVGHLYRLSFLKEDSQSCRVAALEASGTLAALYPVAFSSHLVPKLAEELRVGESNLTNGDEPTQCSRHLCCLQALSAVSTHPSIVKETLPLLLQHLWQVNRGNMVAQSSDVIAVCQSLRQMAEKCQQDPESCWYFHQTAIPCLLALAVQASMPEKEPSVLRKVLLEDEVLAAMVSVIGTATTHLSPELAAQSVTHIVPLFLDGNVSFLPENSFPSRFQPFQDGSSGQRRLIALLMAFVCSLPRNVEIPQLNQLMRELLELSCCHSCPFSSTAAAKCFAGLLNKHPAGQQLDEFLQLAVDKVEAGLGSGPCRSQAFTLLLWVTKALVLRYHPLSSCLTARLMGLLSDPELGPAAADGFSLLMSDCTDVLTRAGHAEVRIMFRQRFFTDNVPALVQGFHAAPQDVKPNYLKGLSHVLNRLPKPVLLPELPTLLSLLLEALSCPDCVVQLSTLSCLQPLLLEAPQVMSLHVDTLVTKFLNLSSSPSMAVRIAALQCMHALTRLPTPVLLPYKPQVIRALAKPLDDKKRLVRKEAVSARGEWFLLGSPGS
inactive: nilotinib -0.014 | [1] 0.019 | dasatinib -0.043 | [2] 0.018 | [3] -0.011 | quisinostat -0.056 | tipifarnib -0.002 | [4] 0.053 | [5] 0.014 | [6] 0.004 | [7] 0.057 | silmitasertib 0.054 | [8] 0.029 | entospletinib 0.024
active: vorinostat -0.372

— the supplement of paper PMC10849652
